{
  "source": "PubChem BioAssay AID521",
  "about": "(Sanford-Burnham Center for Chemical Genomics, 2006)",
  "note": "About 730 (0.66%) of roughly 110,000 compounds were called active. Rule as the data show it: active = inhibition above about 50%; inconclusive = no clear call, values can overlap the other calls; inactive = below that. The full list was thinned out, with actives kept by preference.",
  "data": [
    {"molecular_target": "Tyrosine-protein phosphatase non-receptor type 7 (Homo sapiens) (UniProt P35236)", "sequence (P35236 whole entry, looked up)": "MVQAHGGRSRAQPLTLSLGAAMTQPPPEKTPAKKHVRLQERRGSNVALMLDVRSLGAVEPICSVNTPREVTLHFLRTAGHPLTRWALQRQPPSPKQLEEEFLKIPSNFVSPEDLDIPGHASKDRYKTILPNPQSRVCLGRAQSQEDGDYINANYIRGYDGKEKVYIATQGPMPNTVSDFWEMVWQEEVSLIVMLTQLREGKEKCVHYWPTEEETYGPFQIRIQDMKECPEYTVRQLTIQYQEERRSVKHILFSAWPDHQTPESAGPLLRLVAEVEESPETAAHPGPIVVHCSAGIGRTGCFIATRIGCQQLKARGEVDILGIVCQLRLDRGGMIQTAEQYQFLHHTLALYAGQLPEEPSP", "assay": "HePTP tyrosine phosphatase activity blockers – biochemical, absorbance, leukemia target, primary screen (AID 521);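 also: plate controls were vehicle for no effect and reference inhibitor for full effect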", "settings": "recombinant HePTP phosphatase activity, OD absorbance; at 20 µM; hits give high values", "values": [
      {"compound": "CCOc1ccc(NC(=O)Nc2cc(C)on2)cc1", "inhibition": "-4.8% (inactive)"},
      {"compound": "Cc1oc2ccc(OCC(=O)c3ccccc3)cc2c1C(=O)O", "inhibition": "6.3% (inactive)"},
      {"compound": "O=C(Nc1cccc(Br)c1)C(=O)NC1CCCC1", "inhibition": "-7.9% (inactive)"},
      {"compound": "CCCOc1ccc(N2C(=O)CC(NCCc3ccc(Cl)cc3)C2=O)cc1", "note": "(stereo not given)", "inhibition": "-18.1% (inactive)"},
      {"compound": "COc1ccc(C(=O)Nc2ccccc2C(=O)NCc2ccco2)cc1", "inhibition": "4.8% (inactive)"},
      {"compound": "c1ccc2c(OCCCN3CCOCC3)cccc2c1", "inhibition": "-6.5% (inactive)"},
      {"compound": "Nn1c(NCc2ccccc2)nc2ccccc21", "inhibition": "-4.8% (inactive)"},
      {"compound": "COC(=O)c1ccccc1NC(=O)c1ccc(Cl)cc1", "inhibition": "72.5% (active)"},
      {"compound": "CCOc1cccc(-c2cc(C(=O)N3CCCCCC3)c3ccccc3n2)c1", "inhibition": "-11.5% (inactive)"},
      {"compound": "Cc1cc(NC(=O)C2CC3CCC2C3)no1", "note": "(stereo not given)", "inhibition": "-16.7% (inactive)"},
      {"compound": "Cc1ccc(-c2cc(C(=O)NCc3ccccc3)c3ccccc3n2)o1", "inhibition": "53.4% (active)"},
      {"compound": "Cc1ccc(/C=C/C(=O)Nc2nc3ccc(S(C)(=O)=O)cc3s2)cc1", "inhibition": "-6.1% (inactive)"},
      {"compound": "COc1ccc(OC)c(N(CC(=O)Nc2cccc(Cl)c2)S(=O)(=O)c2ccc(OC)c(OC)c2)c1", "inhibition": "-8.4% (inactive)"},
      {"compound": "O=[N+]([O-])c1ccc(C2Nc3ccc(OC(F)(F)F)cc3C3C=CCC32)cc1", "note": "(stereo not given)", "inhibition": "-9.1% (inactive)"},
      {"compound": "Cc1ccc2ccc3cccc(S(=O)(=O)O)c3c2n1", "inhibition": "2.1% (inactive)"},
      {"compound": "O=C(Cc1c(O)c2ccccc2[nH]c1=O)NCc1ccc(Cl)cc1", "inhibition": "-5.2% (inactive)"},
      {"compound": "COc1ccc(/C=N/n2cnc3sc4c(c3c2=O)CCCC4)cc1OC", "inhibition": "1.7% (inactive)"},
      {"compound": "CSc1nc(=O)n(C)c(C)c1C(C)=O", "inhibition": "-0.4% (inactive)"},
      {"compound": "COCCCNC(=O)COc1cc(C)c(Cl)c(C)c1", "inhibition": "5.1% (inactive)"},
      {"compound": "Cc1cccc(NC(=O)COc2cc(C)c(Cl)c(C)c2)c1C", "inhibition": "2% (inactive)"},
      {"compound": "O=C(Nc1cccc([N+](=O)[O-])c1)c1ccc2c(c1)C(=O)N(N1C(=O)c3ccccc3C1=O)C2=O", "inhibition": "-5.9% (inactive)"},
      {"compound": "O=C(c1ccc2c(c1)OCO2)N1CCNc2ccccc2C1", "inhibition": "7.3% (inactive)"},
      {"compound": "COc1ccc(NC(=O)c2cccc(N3C(=O)c4ccc(C(=O)Nc5ccc(OC)cc5)cc4C3=O)c2)cc1", "inhibition": "-8.7% (inactive)"},
      {"compound": "Cc1ccc(S(=O)(=O)Nc2ccc(NC(=O)C3C4C=CC(O4)C3C(=O)O)cc2)cc1", "note": "(stereo not given)", "inhibition": "-5.5% (inactive)"},
      {"compound": "Cc1ccc(C(=O)N/C(=C\\c2sccc2C)C(=O)NCC(C)C)cc1", "inhibition": "8.2% (inactive)"},
      {"compound": "COc1ccc(C=Nc2ccc(Sc3ccc([N+](=O)[O-])cc3)cc2)cc1OC", "inhibition": "-1.2% (inactive)"},
      {"compound": "N#Cc1c2c(c(N3CCN(CCO)CC3)n3c1nc1ccccc13)CCCC2", "inhibition": "4.3% (inactive)"},
      {"compound": "N#CC1=C(N)n2c(s/c(=C\\c3ccc4c(c3)OCO4)c2=O)=C(C#N)C1c1ccc2c(c1)OCO2", "note": "(stereo not given)", "inhibition": "86.3% (active)"},
      {"compound": "O=C(NCc1ccccn1)C(=O)Nc1ccc(Br)cc1", "inhibition": "7.9% (inactive)"},
      {"compound": "Cc1ccccc1NC(=O)c1c(NC(=O)C(C)(C)C)sc2c1CCC(C)C2", "note": "(stereo not given)", "inhibition": "3.9% (inactive)"},
      {"compound": "COc1cccc(C(O)c2nc3ccccc3n2C)c1", "note": "(stereo not given)", "inhibition": "-6.5% (inactive)"},
      {"compound": "O=[N+]([O-])c1ccc(N2CCN(CCO)CC2)cc1NC(c1ccccc1)c1ccccc1", "inhibition": "-10.6% (inactive)"},
      {"compound": "Cc1ccc(N2NC(=O)/C(=C/c3ccc(O)c(O)c3)C2=O)cc1C", "inhibition": "-5.6% (inactive)"},
      {"compound": "CCOC(=O)C1=C(C)N=c2s/c(=C\\c3ccc4c(c3)OCO4)c(=O)n2C1c1ccc(OC)c(Br)c1", "note": "(stereo not given)", "inhibition": "3.8% (inactive)"},
      {"compound": "CN(C)c1ccc(C2/C(=C(\\O)c3ccccc3)C(=O)C(=O)N2CCCC(=O)O)cc1", "note": "(stereo not given)", "inhibition": "3.2% (inactive)"},
      {"compound": "Cc1ccc(OCC(=O)NCc2ccc(F)cc2)c(Br)c1", "inhibition": "0% (inactive)"},
      {"compound": "Cc1cc(C)c2nc3s/c(=C\\c4ccc(N(C)C)cc4)c(=O)n3c2c1", "inhibition": "8.6% (inactive)"},
      {"compound": "O=C(Nc1cccnc1)c1cnn2c1NC(c1ccco1)CC2C(F)(F)F", "note": "(stereo not given)", "inhibition": "0.1% (inactive)"},
      {"compound": "O=C1S/C(=C/c2ccc(-c3ccc(Cl)cc3Cl)o2)C(=O)N1c1ccccc1", "inhibition": "-6.4% (inactive)"},
      {"compound": "COc1ccc(CCNC(=O)COc2cc(C)c(Cl)c(C)c2)cc1OC", "inhibition": "103% (active)"},
      {"compound": "CN(N)c1nc(N2CCCC2)nc(N2CCCC2)n1", "inhibition": "-2.9% (inactive)"},
      {"compound": "CCc1ccc2oc(-c3ccc(C)c(NC(=O)c4cc(OC)cc(OC)c4)c3)nc2c1", "inhibition": "-3.6% (inactive)"},
      {"compound": "Cc1cccc(NC(=O)c2ccc(NC(=O)COc3ccc(Cl)cc3Cl)cc2)c1", "inhibition": "6.4% (inactive)"},
      {"compound": "CN1CCN(CCCCOc2cccc3ccccc23)CC1", "inhibition": "3.9% (inactive)"},
      {"compound": "CCCOc1ccccc1N/C(=N/S(=O)(=O)c1ccc(C)cc1)Nc1nc(C)cc(C)n1", "inhibition": "-1.6% (inactive)"},
      {"compound": "O=C1C=CC2=C3Oc4c(ccc5cc(O)ccc45)C(c4ccccc4C(=O)O)C3C=CC2=C1", "note": "(stereo not given)", "inhibition": "103% (active)"},
      {"compound": "Cc1cc(C)c2oc(-c3ccc(NC(=O)c4cc5ccccc5o4)cc3O)nc2c1", "inhibition": "-0.1% (inactive)"},
      {"compound": "O=C1/C(=C/c2ccc(-c3ccc(Cl)cc3C(=O)O)o2)Sc2ccccc21", "inhibition": "99% (active)"},
      {"compound": "CSc1nc(N)c(C#N)c(-c2ccccc2Cl)c1C#N", "inhibition": "-5.7% (inactive)"},
      {"compound": "COc1ccc(Cl)cc1C(=O)Nc1ccc2c3c(cccc13)CC2", "inhibition": "-1.6% (inactive)"},
      {"compound": "COc1ccc(/C=C2\\SC(=Nc3ccc(F)cc3)NC2=O)cc1OC", "inhibition": "25.3% (inactive)"},
      {"compound": "CCc1c(C)sc(NC(=O)C2CCCCC2)c1C(=O)OC(C)C", "inhibition": "6.5% (inactive)"},
      {"compound": "CCN(CC)c1ccc(C=C2C(=O)N(C)C(=O)N(C)C2=O)c(O)c1", "inhibition": "-4.9% (inactive)"},
      {"compound": "O=C(c1ccc2c(c1)OCO2)N1CCOCC1", "inhibition": "104% (active)"},
      {"compound": "Cc1cc(C)c(NC(=O)C(C)Sc2nnc(-c3cccc(F)c3)n2-c2ccccc2)c(C)c1", "note": "(stereo not given)", "inhibition": "-3.5% (inactive)"},
      {"compound": "COc1ccc(C2SCCN2C(=O)c2cc3ccccc3oc2=O)cc1", "note": "(stereo not given)", "inhibition": "-6.8% (inactive)"},
      {"compound": "O=C1NN(c2ccccc2)C(=O)/C1=C/c1cccc(F)c1", "inhibition": "7.6% (inactive)"},
      {"compound": "O=[N+]([O-])c1ccc(C2SCCN2S(=O)(=O)c2ccc3ccccc3c2)cc1", "note": "(stereo not given)", "inhibition": "6.4% (inactive)"},
      {"compound": "COC(=O)c1cc(NC(=O)c2ccc(-c3cc(Cl)ccc3Cl)o2)cc(C(=O)OC)c1", "inhibition": "-24.3% (inactive)"},
      {"compound": "O=C1Nc2ccccc2/C1=N\\N=C\\c1c(F)cccc1Cl", "inhibition": "14% (inactive)"},
      {"compound": "COc1ccccc1C(=O)NC(NC(=O)c1ccccc1OC)c1ccc(Br)cc1", "inhibition": "7.8% (inactive)"},
      {"compound": "C/C(=C\\C(=O)c1ccc(Br)cc1)Nc1ccccc1O", "inhibition": "-2% (inactive)"},
      {"compound": "Cc1cc(C)c2nc3s/c(=C\\c4ccc(-c5ccccc5C(=O)O)o4)c(=O)n3c2c1", "inhibition": "103% (active)"},
      {"compound": "Cc1ccc(S(=O)(=O)N(CC(O)CN(C)C)c2cccc3ccccc23)cc1", "note": "(stereo not given)", "inhibition": "104% (active)"},
      {"compound": "CCN(C(=S)NC(=O)c1cccnc1)c1ccccc1", "inhibition": "3.3% (inactive)"},
      {"compound": "O=C(NCC1CCCO1)c1cc(-c2ccccc2)nc2ccccc12", "note": "(stereo not given)", "inhibition": "-0.5% (inactive)"},
      {"compound": "O=C(/C=C/c1ccc([N+](=O)[O-])cc1)N1CCc2ccccc2C1", "inhibition": "-1.1% (inactive)"},
      {"compound": "O=C(NC(=S)Nc1ccc(-c2nc3cc(Cl)ccc3o2)cc1)c1ccco1", "inhibition": "4.7% (inactive)"},
      {"compound": "COC(=O)c1c(-c2ccc(Br)cc2)csc1NC(=O)CCCC(=O)O", "inhibition": "8.8% (inactive)"},
      {"compound": "Nc1nc2nonc2nc1Nc1ccccc1", "inhibition": "0.4% (inactive)"},
      {"compound": "N#Cc1c(N)nc2cc(N)ccc2c1-c1ccc(O)cc1", "inhibition": "104% (active)"},
      {"compound": "O=C(COc1cc2oc(=O)c3c(c2cc1Cl)CCCC3)OCc1ccccc1", "inhibition": "7% (inactive)"},
      {"compound": "COc1cccc(C(=O)N2N=C(c3ccc(F)cc3)CC2(O)C(F)(F)F)c1", "note": "(stereo not given)", "inhibition": "4.2% (inactive)"},
      {"compound": "COC(=O)c1ccccc1NC(=O)COc1cccc2ccccc12", "inhibition": "3.5% (inactive)"},
      {"compound": "OCCNCC(O)Cn1c2ccc(I)cc2c2cc(I)ccc21", "note": "(stereo not given)", "inhibition": "-15.3% (inactive)"},
      {"compound": "COC(=O)c1ccc(C(=O)Nc2cc(Cl)ccc2Cl)cc1NC(=O)c1ccccc1C", "inhibition": "-11.5% (inactive)"},
      {"compound": "Cc1cccc(N(CC(O)CN(C)C)S(=O)(=O)c2ccccc2)c1", "note": "(stereo not given)", "inhibition": "-7.9% (inactive)"},
      {"compound": "CCc1ccc(-n2c(C)cc(/C=C3/SC(=S)NC3=O)c2C)cc1", "inhibition": "7.1% (inactive)"},
      {"compound": "Cc1cccc(C(=O)Nc2cccc(NC(=O)COc3ccccc3Cl)c2)c1", "inhibition": "105% (active)"},
      {"compound": "O=C(Nc1ccc(N2CCOCC2)cc1)c1ccc2c(c1)OCO2", "inhibition": "-5.6% (inactive)"}
    ]}
  ]
}
